In this experiment the target is Runt-related transcription factor 1 (Homo sapiens) + Core-binding factor subunit beta (Homo sapiens) (UniProt Q01196+Q13951). The experiment in a line: inhibitors of RUNX1 Runt–CBFb-SMMHC binding, primary screen, biochemical, FRET, Cerulean-Runt, Venus-CBFb-SMMHC, uHTS (AID 1434).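 Further: 0% = DMSO wells and 100% = wells with excess untagged CBFb-SMMHC; inhibitors lower the FRET ratio by blocking Runt binding to CBFb-SMMHC.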 The note with it: Cerulean-Runt/Venus-CBFb-SMMHC FRET ratio 530/480, 1 h, at 20 µM, stronger effect = higher value.
Chain of Runt-related transcription factor 1 (Homo sapiens) + Core-binding factor subunit beta (Homo sapiens) (Q01196 whole entry, looked up): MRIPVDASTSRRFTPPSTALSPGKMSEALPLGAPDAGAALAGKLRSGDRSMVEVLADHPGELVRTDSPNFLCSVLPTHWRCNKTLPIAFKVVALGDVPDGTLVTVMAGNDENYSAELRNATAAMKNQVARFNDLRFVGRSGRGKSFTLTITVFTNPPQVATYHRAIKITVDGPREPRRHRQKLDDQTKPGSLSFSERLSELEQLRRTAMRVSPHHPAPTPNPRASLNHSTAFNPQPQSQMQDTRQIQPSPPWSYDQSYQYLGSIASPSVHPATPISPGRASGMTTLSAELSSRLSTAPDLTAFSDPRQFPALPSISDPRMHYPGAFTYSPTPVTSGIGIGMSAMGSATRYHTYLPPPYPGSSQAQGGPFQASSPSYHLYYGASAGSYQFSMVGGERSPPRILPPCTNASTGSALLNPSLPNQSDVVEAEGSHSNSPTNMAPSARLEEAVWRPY
Chain of Runt-related transcription factor 1 (Homo sapiens) + Core-binding factor subunit beta (Homo sapiens) (Q13951 whole entry, looked up): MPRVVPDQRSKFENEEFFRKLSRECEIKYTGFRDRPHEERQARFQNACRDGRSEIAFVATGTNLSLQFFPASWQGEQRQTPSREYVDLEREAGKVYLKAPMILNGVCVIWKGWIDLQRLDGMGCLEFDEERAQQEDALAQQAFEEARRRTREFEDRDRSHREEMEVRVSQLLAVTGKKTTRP

Molecules are shown by their SMILES. “And” between values parts separate entries of the source, which are not always exact repeats. Equal values may be shown once. The campaign covered roughly 220,000 compounds. About 1,600 (0.73%) were called active.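 How the source made its calls: active means mean inhibition across duplicate retests at 20 µM reaching about 50% (limit read from the data); inactive means the rest, inconclusive results apart.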 Only a selection was taken, and actives are over-represented in it overall.

Broadly, the inhibition is the change of the read-out against control, counted positive when it falls.

Take `COc1cc(COCC(O)CN2CCN(Cc3ccc4c(c3)OCO4)CC2)cc(OC)c1OC` (configuration not stated): the inhibition was 1.8% (inactive).

As for `CC(=O)Nc1cccc([N+](=O)[O-])c1`, the inhibition is 0.2% (inactive).

Regarding `c1ccc(-c2cc3c(NCC4COc5ccccc5O4)ncnc3s2)cc1` (configuration not stated), the inhibition was 8.3% (inactive).

Regarding `COc1ccc(O[C@H]2C=C[C@@H](c3ccccc3)O[C@@H]2CO/N=C/C[C@@H]2C=C[C@H](OC(C)=O)[C@@H](COC(C)=O)O2)cc1`, the inhibition was -12.9% (inactive).

Consider `COc1ccc2c(c1)CCc1cn3ncc(C#N)c3nc1-2`, for which the inhibition is 89.1% (active). For the same compound, the inhibition (retest duplicate average) turned out to be 74.1%.

On to `COc1ccccc1/C=C/C1=NC(=C\N(C)C)/C(=O)O1`, for which the inhibition was 89.1% (active). Under “retest duplicate average”, the inhibition is 91.9%.

On to `CC(C)c1ccc(Nc2ncccc2C#N)cc1`, for which the inhibition was 2.1% (inactive).

For the compound `Cc1c(CCC(=O)O)c(=O)oc2cc3occ(-c4ccccc4)c3cc12`, the inhibition was -3.4% (inactive).

For the compound `COc1ccccc1-c1c(C#N)c(N)nc2c1CCC2`, the inhibition was 61.7% (active). Besides, the inhibition (retest duplicate average) was determined as 60.2%.

With `Cc1ccc2nc(COc3ccc(N(C)S(=O)(=O)c4ccccc4)cc3)cc(=O)n2c1`, the inhibition was 7.6% (inactive).

`CCCn1c(=O)c2c(C(F)(F)F)cc(-c3cccs3)nc2n(CCC)c1=O`: the inhibition was 1.9% (inactive).

With `FC(F)(F)c1ccc(-n2cn[nH]c2=S)cc1`, the inhibition is 3.3% (inactive).

For the compound `Cc1ccc(Cl)cc1NC(=O)c1ccccn1`, the inhibition was -0.3% (inactive).

`CCCCN(CCCC)CC(O)Cn1c2ccccc2c(=O)c2ccccc21` (configuration not stated): the inhibition was 81% (active). Moreover, the inhibition (retest duplicate average) worked out at 70.6%.

Take `C/C(N)=C(/C#N)C(=O)COC(=O)C1CCN(C(=O)c2ccc(Cl)cc2)CC1`: the inhibition is 0.8% (inactive).

As to `COc1ccc(-c2nn(C)c(=O)c3ccccc23)cc1CNC(=O)C1CCCCC1`, the inhibition is -3.9% (inactive).

Turning to `CCN1C(=O)/C(=C2/Sc3ccccc3N2CCCS(=O)(=O)O)SC1=S`, the inhibition was 82.6% (active) and 93.8% (active). Besides, for the setting “retest duplicate average”, the inhibition is 113% and 124%.

On to `CCCNC(=O)N1CCN(C(=O)NCCC)CC1`, for which the inhibition is 2.1% (inactive).

Turning to `CCc1ccc(C2C(C#N)=C(N)N(N(C)C)C3=C2C(=O)CCC3)s1` (configuration not stated), the inhibition is -11.9% (inactive).

For `N#CCc1ccc(OC(=O)c2cccnc2)cc1`, the inhibition was 3% (inactive).

As to `Cc1ccc(C(=O)NCC(=O)OCC(=O)Nc2cccc(S(=O)(=O)N3CCCC3)c2)cc1C`, the inhibition was 0.1% (inactive).

For the compound `NC(=O)C1(C(N)=O)OC1c1ccc(Cl)cc1Cl` (configuration not stated), the inhibition was 1% (inactive).

In the case of `CCCCCCCC[n+]1cccc(C(=O)N2c3c(nc(N)[nH]c3=O)NC(C)C2C)c1` (configuration not stated), the inhibition is 3.4% (inactive).

Consider `O=C(Nc1cc2ccccc2oc1=O)C1CCCCC1`, for which the inhibition is -0.3% (inactive).

Turning to `Cc1ccc(S(=O)(=O)Nc2ccc3ncccc3c2)cc1`, the inhibition was -1.3% (inactive).

In the case of `CCCc1cc(=O)oc2c(C)c(O)c(CN3CCCCC3)cc12`, the inhibition is 70.4% (active). Also, the inhibition (retest duplicate average) was found to be 121%.

On to `C/C(N)=C(/C#N)C(=O)COC(=O)CNS(=O)(=O)c1ccc(C)cc1`, for which the inhibition was -1.2% (inactive).

As to `Cc1ccc2c(CSc3nncs3)cc(=O)oc2c1`, the inhibition is -1% (inactive).

Turning to `COc1ccc(N2C(=O)C(O)C2c2ccc(C)cc2)cc1` (configuration not stated), the inhibition is 1.6% (inactive).

Regarding `CC(C)(C)OC(=O)c1c(N)n(CCCN2CCCC2=O)c2nc3ccccc3nc12`, the inhibition is 124% (active). For the setting “retest duplicate average”, the inhibition was determined as 142%.

As for `CCCc1cc(=O)[nH]c(SCc2cc(=O)oc3c(C)c(C)ccc23)n1`, the inhibition was 1.9% (inactive).

Consider `CC(C)n1c(-c2cccs2)nc2ccccc21`, for which the inhibition was 1.6% (inactive).

On to `COc1ccc(OCCCn2cccc2/C=C2/C(=N)N3OC(C)=CC3=NC2=O)cc1`, for which the inhibition was 0.8% (inactive).

As to `COc1cccc(NC(=O)CN(C)C(=O)/C=C/c2cc(OC)ccc2OC)c1`, the inhibition was -3.2% (inactive).

Turning to `Cc1ccnc(N2CCC(C(=O)NC3CCCCCC3)CC2)n1`, the inhibition was 0.3% (inactive).

`COc1ccc(C2/C=C\CN(CC(C)C)CC(=O)N2Cc2ccc(F)cc2)cc1` (configuration not stated): the inhibition is 0.3% (inactive).

In the case of `Cc1nn(C)c(C)c1S(=O)(=O)N1CCC(CO)(Cc2ccc(Cl)cc2)CC1`, the inhibition was 2.4% (inactive).

Consider `COCC(C)OC(=O)c1c(N)n(CCCN2CCOCC2)c2nc3ccccc3nc12` (configuration not stated), for which the inhibition is 109% (active). Moreover, the inhibition (retest duplicate average) amounted to 129%.

Turning to `CSCCC(Nc1ccc(S(=O)(=O)N2CCOCC2)cc1[N+](=O)[O-])C(=O)OCC(=O)N(C(C)C)C(C)C` (configuration not stated), the inhibition was -4.8% (inactive).

As for `CC(C)OCCCNC(=O)c1cc(Sc2ccc(F)cc2)nc2ccccc12`, the inhibition is 0.5% (inactive).

Take `O=c1[nH]c(=S)[nH]c2[nH]c(=S)[nH]c12`: the inhibition was 45.1% (inactive).

In the case of `CCOc1ccc(C(=O)NCCCN2CCCC2=O)cc1`, the inhibition was -3.7% (inactive).

On to `CCC(C)NC(=O)c1c(N)n(/N=C/c2cccs2)c2nc3ccccc3nc12` (configuration not stated), for which the inhibition is -0.5% (inactive).

As to `O=C(Oc1ccccc1)Oc1ccc2c(c1)oc(=O)c1ccccc12`, the inhibition is -17.7% (inactive).

`N#Cc1c(C(F)(F)F)cc(-c2ccccc2)nc1SCC(=O)N1CCOCC1`: the inhibition is -9.3% (inactive).

As to `CC(C)Oc1c(Br)cc(Br)cc1/C=N/NC(N)=S`, the inhibition is -0.8% (inactive).

Regarding `COc1ccc2c(CN3CCN(S(=O)(=O)c4cccs4)CC3)cc(=O)oc2c1`, the inhibition is 12.6% (inactive).

Regarding `Cc1nc(C(=O)Nc2ccc(Cl)cc2)sc1C1(C)CC(c2ccccc2)=NO1` (configuration not stated), the inhibition is -2.6% (inactive).

As for `CCOC(=O)C1=C(N)N(c2ccc(C)cc2)C2=C(C(=O)CCC2)C1c1cccs1` (configuration not stated), the inhibition is -7.1% (inactive).

`CN1C(=O)/C(=C/C=C2\SCCN2C)OC1=S`: the inhibition was 84.2% (active). Besides, for the setting “retest duplicate average”, the inhibition was determined as 79.9%.

In the case of `COC(=O)CCCC1=CC2=CC(=O)C(C)(OC(=O)c3cccs3)C(=O)C2=CN1CC(C)C` (configuration not stated), the inhibition was -2.8% (inactive).

As to `CC(=O)c1cc(C#N)c(SCC(=O)Nc2nccs2)nc1C`, the inhibition was -3.8% (inactive).

In the case of `O=C(O)CCCCCCCCCC[n+]1ccccc1`, the inhibition is -2.3% (inactive).

Turning to `COc1ccc2c(c1)CCc1c(C(=O)N3CCCC3)noc1-2`, the inhibition was -2.4% (inactive).

As to `Cc1c(Cc2ccccc2)c(=O)oc2cc(OCC(N)=O)ccc12`, the inhibition was 2.5% (inactive).

With `COC(=O)/C=C\C(=O)Nc1cccc([N+](=O)[O-])c1`, the inhibition is 56% (active). For the same compound, the inhibition (retest duplicate average) was 62.5%.

Consider `NC(=O)c1c(Nc2nc3c(F)cccc3s2)sc2c1CCCC2`, for which the inhibition is 104% (active). For the same compound, the inhibition (retest duplicate average) turned out to be 175%.

Consider `O=c1c2c(nc3cc(-c4cccc(Cl)c4)[nH]n13)CCCC2`, for which the inhibition is -1.8% (inactive).

`c1ccc(-n2cccc2)c(N2CCCCC2)c1`: the inhibition was -0.7% (inactive).

For `Cc1cccc(-n2ncc(C#N)c2-n2cccc2)c1`, the inhibition is -1.3% (inactive).

In the case of `N#CC1=C(N)Oc2c(sc3ccccc23)C1c1ccco1` (configuration not stated), the inhibition was 9.4% (inactive).

As to `CCC(C)OC(=O)C(C)Oc1ccc(-c2ccccc2)cc1` (configuration not stated), the inhibition is -4.2% (inactive).

`COc1ccc(C2C(C#N)=C(N)Oc3cc(N)ccc32)cc1OC` (configuration not stated): the inhibition is 102% (active). In addition, under “retest duplicate average”, the inhibition amounted to 108%.

As for `CCN1CCc2nc(NC(=O)c3cc(F)c(F)cc3Cl)sc2C1`, the inhibition is 52.5% (active). In addition, the inhibition (retest duplicate average) is 76.5%.

Take `Cc1cc(C)nc(SC2CCCCC2NS(=O)(=O)c2ccc(Cl)cc2)n1` (configuration not stated): the inhibition is 2% (inactive).

Consider `N#Cc1ccc(Oc2ccc(C(F)(F)F)cc2NC(=O)c2ccc(F)cc2)cc1`, for which the inhibition was -0.8% (inactive).

For `CCCCCCc1cc2cc(-c3nnc(-c4ccccc4)o3)c(=O)oc2cc1O`, the inhibition was 80.9% (active). Besides, the inhibition (retest duplicate average) is 146%.

Consider `O=C(CN1CCN(S(=O)(=O)/C=C/c2ccccc2)CC1)Nc1ccc(N2CCOCC2)cc1`, for which the inhibition is 1.4% (inactive).

With `CC(=O)COc1ccc2c(-c3ccccc3)cc(=O)oc2c1`, the inhibition is 3.8% (inactive).

Turning to `O=C(Nc1ccc2ccccc2c1)/C(=C\c1ccc2c(c1)OCO2)NC(=O)c1ccco1`, the inhibition is -21.7% (inactive).

`CCCN1CC=C2C(C#N)=C(N)C(C#N)(C#N)C(c3cc(OC)ccc3OC)C2C1` (configuration not stated): the inhibition is 88.4% (active). For the same compound, the inhibition (retest duplicate average) amounted to 77.5%.

Consider `O=C(CSc1nc2ccccc2o1)N/N=C/c1ccccc1C(=O)O`, for which the inhibition is 0.7% (inactive).

Consider `N#Cc1c(C(F)(F)F)cc(-c2cccs2)nc1N1CCCCC1`, for which the inhibition was 82.5% (active). For the same compound, the inhibition (retest duplicate average) was found to be 79.2%.

Turning to `COCCCn1c(CCC(=O)O)ccc1-c1ccc(F)cc1`, the inhibition is 26.6% (inactive).

For the compound `O=C(CNC(=O)c1ccc(-c2ccccc2)cc1)OCc1ccc(Cl)cc1`, the inhibition was -1.6% (inactive).

With `Cc1nc(C(=O)NCc2ccccc2)sc1C1(C)CC(c2cccnc2)=NO1` (configuration not stated), the inhibition was 0.2% (inactive).

For the compound `CCN(CC)C(=O)c1sc2nc(-c3ccccc3)ccc2c1N`, the inhibition was 15.5% (inactive).

Turning to `CCc1ccc(NC(=O)Nc2ccncc2)cc1`, the inhibition was -0.3% (inactive).

On to `COCCCNC(=S)NCCNc1nc2cc(C)c(C)cc2cc1C#N`, for which the inhibition was 88.8% (active). Moreover, the inhibition (retest duplicate average) came out at 125%.

Take `CC(C)NC(=O)C(=O)NCCCOC(C)C`: the inhibition was -0.3% (inactive).

As to `CSc1nc(N)c(C#N)c(-c2ccccc2Cl)c1C#N`, the inhibition is 2% (inactive).

As to `CCN(CC)c1nc(-c2ccccc2)cc(C(F)(F)F)c1C#N`, the inhibition is 130% (active). Besides, under “retest duplicate average”, the inhibition amounted to 57.3%.

In the case of `N#CC1=C(N)Oc2c(ccc3cccnc23)C1c1ccncc1` (configuration not stated), the inhibition is -1.6% (inactive).

With `COCCCNC(=S)NC(=O)c1ccc([N+](=O)[O-])cc1`, the inhibition was 4.6% (inactive).

Consider `N#Cc1cnn2cc(CCN3CCOCC3)c(-c3ccc(F)cc3)nc12`, for which the inhibition was -1.8% (inactive).

For `Cc1cc(C)c2nc(SCCC#N)nc(C)c2c1`, the inhibition is -2.1% (inactive).

Consider `NC(=O)Nc1ccccc1C(=O)NCCc1ccccc1`, for which the inhibition was 2.1% (inactive).

Consider `O=C(Oc1cccnc1)c1cc2ccccc2oc1=O`, for which the inhibition was -10.2% (inactive).

`Cc1ccc2nc(NCCCNC(=O)c3cnccn3)c(C#N)cc2c1`: the inhibition is 32% (inactive).

In the case of `COc1cccc(C(=O)Nc2ccc(N3CCCC3)cc2)c1`, the inhibition was 5.7% (inactive).

Turning to `Cc1ccc(Nc2nc(N)nc(CN3CCN(Cc4ccccc4)CC3)n2)cc1Cl`, the inhibition is 1.7% (inactive).

With `CCOc1ccccc1C1C(C(=O)OC)=CN(C)C=C1C(=O)OC`, the inhibition was 42% (inactive).

In the case of `O=C(C1CCCO1)N1CCN(C(=S)NC2CC2)CC1` (configuration not stated), the inhibition was -0.8% (inactive).

Consider `O=[N+]([O-])c1ccc(N2CCNCC2)cc1NCc1cccnc1`, for which the inhibition was -3.2% (inactive).

(Values after PubChem BioAssay AID1434 (Sanford-Burnham Center for Chemical Genomics, 2008).)
